SARS 3CLpro inh = SARS-CoV 3CLpro protease inhibition. recombinant SARS-CoV 3CLpro, quenched FRET peptide cleavage. 0.14% of 290,000 active. P0C6X7. AID 1706. inhibition, % at 6 µM; in the data active = inhibition above about 12%
BoNT A protease = blocks Botulinum neurotoxin A light chain protease; inhibition, % at 10 µM; multiplex microsphere protease substrate cleavage, flow cytometry; AID 588499; 0.17% of 360,000 active
Anthrax LF prot = blocks Bacillus anthracis lethal factor protease | P15917 | multiplex microsphere protease cleavage assay, LF | inhibition, % at 10 µM | 0.12% of 360,000 active
Target sequence (P15917 whole entry, looked up): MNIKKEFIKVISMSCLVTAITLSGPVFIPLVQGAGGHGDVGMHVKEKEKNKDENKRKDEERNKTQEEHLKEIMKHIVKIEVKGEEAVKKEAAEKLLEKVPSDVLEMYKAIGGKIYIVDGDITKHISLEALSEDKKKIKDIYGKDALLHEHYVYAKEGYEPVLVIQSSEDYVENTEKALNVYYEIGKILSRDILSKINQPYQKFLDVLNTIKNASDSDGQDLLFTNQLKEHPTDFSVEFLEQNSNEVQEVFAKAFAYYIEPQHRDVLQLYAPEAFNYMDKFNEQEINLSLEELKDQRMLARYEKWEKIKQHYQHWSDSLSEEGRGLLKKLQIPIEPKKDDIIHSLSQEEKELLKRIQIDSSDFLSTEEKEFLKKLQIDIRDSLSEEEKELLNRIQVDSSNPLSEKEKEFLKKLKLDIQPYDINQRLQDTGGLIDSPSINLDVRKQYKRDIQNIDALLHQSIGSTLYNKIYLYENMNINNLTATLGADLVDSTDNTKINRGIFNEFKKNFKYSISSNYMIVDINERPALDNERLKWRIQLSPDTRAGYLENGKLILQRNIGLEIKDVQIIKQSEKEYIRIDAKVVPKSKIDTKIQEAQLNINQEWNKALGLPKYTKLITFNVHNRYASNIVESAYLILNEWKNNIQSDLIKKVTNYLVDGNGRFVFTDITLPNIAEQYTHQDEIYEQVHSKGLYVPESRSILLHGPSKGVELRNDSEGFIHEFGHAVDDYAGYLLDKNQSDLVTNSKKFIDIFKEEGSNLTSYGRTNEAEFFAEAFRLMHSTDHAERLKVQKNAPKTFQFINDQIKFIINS
Autofluor counter = compound fluorescence in toxin protease inhibitor counterscreen; compound autofluorescence counterscreen, microsphere flow cytometry; stronger effect = higher value; fluorescence intensity (no concentration beside the values); 3.1% of 360,000 active; AID 624483; in the data active = fluorescence intensity above about 16000; inconclusive = no clear call, values can overlap the other calls
BoNT F protease = blocks Botulinum neurotoxin F light chain protease; Multiplex microsphere protease cleavage assay, flow cytometry; 0.22% of 360,000 active; inhibition, % at 10 µM; in the data active = inhibition above about 35%, passing the limit was not always enough; inconclusive = no clear call, values can overlap the other calls
CCHF vOTU inh = CCHFV vOTU protease inhibition. Pep-AMC fluorescence. inhibition, % at 11.5 µM. 0.55% of 370,000 active; in the data active = inhibition above about 30%
Large screens that a line does not name were inactive. Most compounds without a hit are left out; they make up all but 3.9% or so of the library. Rule as the data show it, unless noted: active = inhibition above about 30%; inconclusive = no clear call, values can overlap the other calls; inactive = below that.

CCOC(=O)[C@]12CCCCC/C=C\1N(CCc1ccc(Cl)cc1)C(=O)[C@H]2CC(=O)N1CCN(C(=O)c2ccco2)CC1	none (no result: SARS 3CLpro inh, BoNT A protease, Anthrax LF prot, Autofluor counter, BoNT F protease)
COCc1nc2ccccc2n1Cc1ccccc1C	none
Nc1nc2c(C(=O)N3CCCC3)nnn2c2ccccc12	none (no result: SARS 3CLpro inh, BoNT A protease, Anthrax LF prot, Autofluor counter, BoNT F protease)
CC1(Cc2ccc3c(c2)OCO3)C(=O)Nc2ccc(-c3cccc(C(F)(F)F)c3)cc21 (stereo not drawn)	none (no result: SARS 3CLpro inh)
O=C(Oc1ccc(-c2cn3c(n2)SCC3)cc1)c1ccccc1	Autofluor counter 20792
C/C(=N\Nc1cc(Cl)nc(C)n1)c1ccc(C)cc1	Autofluor counter 22065
COP(=O)(O)C[C@@H]1CCc2cc(C)cc([C@H](CC(C)C)NC(=O)OCc3ccccc3)c2O1	none (no result: SARS 3CLpro inh, BoNT A protease, Anthrax LF prot, Autofluor counter, BoNT F protease)
Cc1ccc(N2CN(CCc3ccccc3)CNC2=S)cc1	none
Cc1cccc(N=Nc2c(N)n[nH]c2-c2ccc(Cl)cc2)c1	Autofluor counter 20404
COCCn1c(N2CCN(c3ccc(OC)cc3)CC2)nc2c1c(=O)n(C)c(=O)n2C	Autofluor counter 17764
O=C(O)c1ccc(S(=O)(=O)N2CCC(c3nc(-c4ccccc4Cl)no3)CC2)cc1	BoNT A protease inconclusive, Autofluor counter 23179
Cn1c(-c2ccc3c(c2)OCO3)cnc1NCc1cccc(O)c1	none
COC(=O)c1scc(C)c1N/N=C(\C)c1ccc(F)cc1	BoNT A protease inconclusive, Autofluor counter 23635
COc1ccc(CN2CCN(C(=O)c3cc(OC)c(OC)c(OC)c3)CC2)cc1OC	BoNT A protease inconclusive, Autofluor counter 22314 (no result: CCHF vOTU inh)
COc1ccc(-c2nc(-c3ccc(Br)cc3)no2)c(OC)c1	Autofluor counter 19523
NC(=O)C1CCN(C(=O)C2CC(=O)N(c3ccc4c(c3)OCCO4)C2)CC1 (stereo not drawn)	none (no result: SARS 3CLpro inh)
CCOc1ccc(C(=O)N2CCCC2)cc1OC	Autofluor counter 21510
CCOC(=O)Nc1cc(C(=O)OC)ccc1C	Anthrax LF prot inconclusive, Autofluor counter inconclusive
O=C(C[C@@H]1C/C=C\C[C@@H](Cc2ccc(F)cc2)C(=O)OC[C@@H]2CCCN2C1=O)NCCO	none (no result: SARS 3CLpro inh)
Cc1ccc(C(=O)NCCS(=O)(=O)N2CCN(c3ccccc3F)CC2)cc1[N+](=O)[O-]	none
O=C(Nc1cc(C(F)(F)F)ccc1N1CCOCC1)c1cccc(F)c1	none
OCc1ccccc1-c1cnc2sc(NCc3ccc(F)cc3)nn12	none (no result: SARS 3CLpro inh)
CN1CCN(Cc2nc3ccccc3n2C)CC1	BoNT A protease inconclusive, Autofluor counter 19606
O=C(O)c1cccc(NN=C2c3ccccc3-c3ccccc32)c1	none
CCc1cc2c(SCC(=O)NC(=O)c3cccn3C)ncnc2s1	none
Cc1ccc2c(c1)sc1nc(=O)n(-c3cccc(Cl)c3)c(=O)n12	Autofluor counter 22395
CCOc1ccccc1-c1n[nH]c(=S)o1	Autofluor counter 17280
Cc1cccc(C(=O)NCCN2CCN(c3ccccc3)CC2)c1	none
COc1ccc2nc(COC(=O)c3cccs3)c(C(C)=O)[n+]([O-])c2c1	BoNT F protease inconclusive
CSc1nnc([C@@H](N)Cc2ccccc2)o1	none
O=C(O)c1ccc(CS(=O)(=O)Cc2ccccc2F)o1	none
CCc1cc(=O)oc2cc(C)c(CN3CCCC3)c(O)c12	Autofluor counter 17050
Cn1c(SCc2nc3ccccc3c(=O)[nH]2)nc2ccccc21	none
CN1C(=O)[C@@H]2[C@@H]3C[C@@H]([C@H]4ON=C(c5ccc(Cl)cc5Cl)[C@@H]34)[C@@H]2C1=O	none
O=C(NC(=S)NC1CCCCC1)c1ccc(F)cc1	Autofluor counter inconclusive
CCCc1cc(=O)[nH]c(SCc2cc(Cl)ccc2OC(F)F)n1	Autofluor counter 24635
COC(=O)c1ccc(C2SCC(=O)N2Cc2ccccc2)cc1 (stereo not drawn)	none (no result: CCHF vOTU inh)
COc1ccc(C(=O)c2nc3c(n2O)CCCC3)cc1OC	none
CCCCn1c(O)c(C(CC)=NCCCN(C)C)c(=O)[nH]c1=O	Autofluor counter 16159
O=C(Cn1nc(-c2ccccc2)ccc1=O)NCCN1CCN(c2cccc(Cl)c2)CC1	Autofluor counter 21385
CC(C)Oc1ccc(NC(=O)CCC(=O)O)cc1	Autofluor counter 16641
CCOC(=O)/C(C#N)=C/c1ccc(N2CCN(C)CC2)cc1	none
O=C(c1ccc(F)cc1)c1c[nH]c(C(=O)NCCCN2CCOCC2)c1	none
O=C1c2cccnc2C(O)N1C1CCCCC1 (stereo not drawn)	Autofluor counter 23226
c1ccc(CCSc2nnc(-c3cccnc3)n2Cc2ccccc2)cc1	none (no result: SARS 3CLpro inh, BoNT A protease, Anthrax LF prot, Autofluor counter, BoNT F protease)
O=c1oc2ccccc2cc1-c1csc(Cc2nc(-c3ccc(Cl)cc3)cs2)n1	none
Cc1ccc(-c2nnc(SCC(=O)NNC(=O)COc3cccc(C)c3)n2C)cc1	Autofluor counter 22497
CC1CCN(C(=O)c2cc3c(=O)n4ccccc4nc3s2)CC1	none
CCCCC1NC(=S)N(C2CCCCC2)C1=O (stereo not drawn)	none
CC(C)(C)OC(=O)NCc1ccc(NC(=O)c2nc[nH]c2C(=O)N[C@@H](Cc2ccccc2)C(=O)OCc2ccccc2)cc1	none (no result: SARS 3CLpro inh)
Cc1cc(Cl)c(OCCCCNC(C)(C)C)c(Br)c1	none (no result: BoNT A protease, Anthrax LF prot, Autofluor counter, BoNT F protease, CCHF vOTU inh)
Cn1c(-c2ccc(Cl)cc2)cnc1N	BoNT A protease inconclusive, Anthrax LF prot inconclusive, Autofluor counter inconclusive
COc1ccc(-n2nnc3c(=O)n(Cc4ccccc4C)cnc32)cc1	none (no result: CCHF vOTU inh)
CCC(C)c1c(N)n(S(=O)(=O)c2ccc(C)cc2)oc1=O (stereo not drawn)	none (no result: SARS 3CLpro inh)
COC(=O)c1ccc(CSc2nc(C)nc3sc(C)c(C)c23)o1	Autofluor counter 22019
C=CCn1c(-c2cccn(Cc3ccccc3)c2=O)n[nH]c1=S	Autofluor counter 21465
CCNS(=O)(=O)c1ccc(NC(=O)Cn2nc(C(F)(F)F)cc2C)cc1	none
Cc1ccc(N=Cc2cc(Cl)cc(Cl)c2O)nc1	BoNT F protease 35
Nc1cc(=O)[nH]c(SCC(=O)N2CCc3ccccc3C2)n1	Autofluor counter 20269
CCOc1cc(C(C(=O)NCC2CCCO2)N(C(=O)Cn2nnc3ccccc32)c2ccc(NC(C)=O)cc2)ccc1O (stereo not drawn)	none
O=C(NC(Cc1ccccc1)C(=O)O)c1ccc(S(=O)(=O)N2CCCC2)cc1 (stereo not drawn)	none
O=C(COC(=O)C1CC(O)CN1S(=O)(=O)c1ccccc1[N+](=O)[O-])c1ccc[nH]1 (stereo not drawn)	none (no result: SARS 3CLpro inh)
CC12C=CC3(CN(Cc4ccccc4)C(=O)C3C1C(=O)NC1CC1)O2 (stereo not drawn)	Autofluor counter 22134
Cc1ccc(/C=C2/Sc3ccccc3N(CC(=O)NCC3CCCO3)C2=O)cc1 (stereo not drawn)	none (no result: CCHF vOTU inh)
CC(C)[C@H](NC(=O)Nc1ccc2c(c1)OCCO2)C(=O)O	Autofluor counter 20779
OCCC1CN(Cc2ccc3nsnc3c2)CCN1CCc1ccccc1 (stereo not drawn)	none
